Test results reported in PubChem BioAssay AID1159580 (chemical genetic matrix, 2015).
Several values for one entry are separate records, joined by “and”; a condition that tells them apart may be missing. Equal entries are not always repeated. Among all 5,500 compounds or so, about 2,000 (36%) were called active. About 18% were inconclusive and are not listed. Rule as the data show it: active = normalized growth mostly below about 0.91 (no sharp cut-off); inconclusive = no clear call, values can overlap the other calls; inactive = mostly above about 0.92. This is one part of the list.

Experiment: chemical genetic growth profiling, strain panel (AID 1159580);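 also: tested at 20 µM; growth read once vehicle control cultures reached saturation at 30 °C; 1 = growth at the plate median or of vehicle wells; lower values mean less growth of the strain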
Details: S. cerevisiae deletion strains, growth OD

Measured: normalized growth

CC1(C)NC(=O)N(c2ccc([N+](=O)[O-])c(C(F)(F)F)c2)C1=O
inactive: locus YAL013W, strain DEP1, active compounds read low 1.01 and 0.99 | locus YAL021C, strain ccr4, active compounds read low 1.02 | locus YAL026C, strain drs2, active compounds read low 0.983 | locus YAL030W, strain snc1, active compounds read low 0.99 | locus YAL040C, strain CLN3, active compounds read low 1.05 | locus YBL061C, strain skt5, active compounds read low 0.98 | locus YBR009C, strain hhf1, active compounds read low 0.982 | locus YBR021W, strain FUR4, active compounds read low 1.02 | locus YBR023C, strain chs3, active compounds read low 0.987 | locus YBR171W, strain sec66, active compounds read low 0.98 | locus YBR229C, strain ROT2, active compounds read low 1.01 | locus YBR231C, strain swc5, active compounds read low 0.989 | locus YBR279W, strain paf1, active compounds read low 0.994 | locus YCL011C, strain gbp2, active compounds read low 0.985 | locus YCL016C, strain dcc1, active compounds read low 0.986 | locus YCL029C, strain bik1, active compounds read low 0.967 | locus YCL061C, strain MRC1 (second series), active compounds read low 1 | locus YCL061C, strain MRC1, active compounds read low 0.976 | locus YCL069W, strain vba3, active compounds read low 0.98 | locus YCR088W, strain abp1, active compounds read low 0.982 | locus YDL005C, strain med2, active compounds read low 0.993 | locus YDL035C, strain GPR1, active compounds read low 1 | locus YDL040C, strain nat1, active compounds read low 0.984 | locus YDL074C, strain BRE1, active compounds read low 1.02 | locus YDL101C, strain DUN1, active compounds read low 1.01 | locus YDL134C, strain PPH21, active compounds read low 1.02 | locus YDL185W, strain tfp1, active compounds read low 0.977 | locus YDL192W, strain arf1, active compounds read low 0.983 | locus YDR001C, strain nth1, active compounds read low 0.985 | locus YDR069C, strain doa4, active compounds read low 0.99 | locus YDR101C, strain arx1, active compounds read low 0.982 | locus YDR137W, strain rgp1, active compounds read low 0.894 | locus YDR150W, strain NUM1, active compounds read low 1.03 | locus YDR159W, strain sac3, active compounds read low 0.985 | locus YDR162C, strain NBP2, active compounds read low 1 | locus YDR195W, strain ref2 0.975 | locus YDR297W, strain sur2, active compounds read low 0.99 | locus YDR318W, strain mcm21, active compounds read low 0.994 | locus YDR334W, strain swr1, active compounds read low 0.989 | locus YDR335W, strain msn5, active compounds read low 0.994 | locus YDR363W, strain ESC2, active compounds read low 0.975 | locus YDR388W, active compounds read low 0.983 | locus YDR392W, strain spt3, active compounds read low 0.998 | locus YDR502C, strain sam2, active compounds read low 0.984 | locus YEL003W, strain gim4, active compounds read low 0.985 | locus YEL037C, strain rad23, active compounds read low 0.988 | locus YEL061C, strain CIN8 (second series), active compounds read low 0.989 | locus YEL061C, strain CIN8, active compounds read low 0.999 | locus YER002W, strain NOP16, active compounds read low 0.996 | locus YER015W, strain faa2, active compounds read low 0.971 | locus YER016W, strain bim1, active compounds read low 0.983 | locus YER110C, active compounds read low 0.971 | locus YER111C, strain swi4, active compounds read low 0.985 | locus YER155C, strain BEM2 (second series), active compounds read low 0.987 | locus YER155C, strain BEM2, active compounds read low 0.996 | locus YER167W, strain BCK2, active compounds read low 1.01 | locus YFR010W, strain ubp6, active compounds read low 0.985 | locus YGL078C, strain dbp3, active compounds read low 0.986 | locus YGL086W, strain mad1, active compounds read low 0.992 | locus YGL167C, strain pmr1, active compounds read low 0.983 | locus YGL173C, strain kem1, active compounds read low 0.976 | locus YGL227W, strain vid30, active compounds read low 0.973 | locus YGL240W, strain doc1, active compounds read low 0.98 | locus YGL248W, strain PDE1, active compounds read low 1.01 | locus YGL253W, strain hxk2, active compounds read low 0.985 | locus YGR078C, strain PAC10, active compounds read low 1.01 and 0.981 | locus YGR135W, strain pre9, active compounds read low 0.98 | locus YGR229C, strain SMI1, active compounds read low 1.02 | locus YGR252W, strain gcn5, active compounds read low 0.978 | locus YHR013C, strain ard1, active compounds read low 0.97 | locus YHR027C, strain rpn1, active compounds read low 0.984 | locus YHR030C, strain SLT2, active compounds read low 1.01 and 0.984 | locus YHR079C, strain IRE1 (second series), active compounds read low 0.988 | locus YHR079C, strain IRE1, active compounds read low 1 | locus YHR094C, strain hxt1, active compounds read low 0.986 | locus YHR129C, strain ARP1, active compounds read low 1.01 | locus YHR142W, strain chs7, active compounds read low 0.986 | locus YHR200W, strain rpn10, active compounds read low 0.987 | locus YIL066C, strain RNR3, active compounds read low 1.02 | locus YIL073C, strain SPO22, active compounds read low 1 | locus YIL125W, strain kgd1, active compounds read low 0.986 | locus YIR030C, strain dcg1, active compounds read low 0.983 | locus YJL092W, strain hpr5, active compounds read low 0.978 | locus YJL095W, strain BCK1 (second series), active compounds read low 0.982 | locus YJL095W, strain BCK1, active compounds read low 0.991 and 1 | locus YJL115W, strain asf1, active compounds read low 0.992 | locus YJL129C, strain trk1, active compounds read low 0.991 | locus YJL134W, strain LCB3, active compounds read low 1.01 | locus YJL154C, strain vps35, active compounds read low 0.988 | locus YJL164C, strain tpk1, active compounds read low 0.985 | locus YJL166W, strain qcr8, active compounds read low 0.986 | locus YJL168C, strain set2, active compounds read low 0.987 | locus YJL187C, strain SWE1 (second series), active compounds read low 1.01 | locus YJL187C, strain SWE1, active compounds read low 0.981 | locus YJR043C, strain POL32, active compounds read low 1 | locus YJR066W, strain TOR1, active compounds read low 0.956
